Z-score data for 78 compounds are collected here from PubChem BioAssay AID488969 (Vanderbilt High Throughput Screening Facility, 2010).

Molecules are shown by their SMILES. In all, about 110,000 compounds were measured (“z-score”: median about -0.1, highest 2% from about 2 on). What follows is part of a selection rich in the highest values, with near analogues and random picks from the rest. Calls of active or inactive are those of the source.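 How the source made its calls: active means z-score in the third read window above 3 or below -3; inactive means the rest.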

In the assay the target is Metabotropic glutamate receptor 8 (Rattus norvegicus) (UniProt P70579). The experiment in a line: rat mGluR8 modulators via GIRK flux, primary screen, cell-based, thallium flux, HTS (AID 488969). Conditions: HEK293 rat mGluR8, GIRK (G protein-gated inwardly rectifying potassium channel) thallium flux, FluoZin2; at 10 µM; stronger effect = higher value; submaximal glutamate (EC20) added with thallium.
Sequence of Metabotropic glutamate receptor 8 (Rattus norvegicus) (P70579 whole entry, looked up): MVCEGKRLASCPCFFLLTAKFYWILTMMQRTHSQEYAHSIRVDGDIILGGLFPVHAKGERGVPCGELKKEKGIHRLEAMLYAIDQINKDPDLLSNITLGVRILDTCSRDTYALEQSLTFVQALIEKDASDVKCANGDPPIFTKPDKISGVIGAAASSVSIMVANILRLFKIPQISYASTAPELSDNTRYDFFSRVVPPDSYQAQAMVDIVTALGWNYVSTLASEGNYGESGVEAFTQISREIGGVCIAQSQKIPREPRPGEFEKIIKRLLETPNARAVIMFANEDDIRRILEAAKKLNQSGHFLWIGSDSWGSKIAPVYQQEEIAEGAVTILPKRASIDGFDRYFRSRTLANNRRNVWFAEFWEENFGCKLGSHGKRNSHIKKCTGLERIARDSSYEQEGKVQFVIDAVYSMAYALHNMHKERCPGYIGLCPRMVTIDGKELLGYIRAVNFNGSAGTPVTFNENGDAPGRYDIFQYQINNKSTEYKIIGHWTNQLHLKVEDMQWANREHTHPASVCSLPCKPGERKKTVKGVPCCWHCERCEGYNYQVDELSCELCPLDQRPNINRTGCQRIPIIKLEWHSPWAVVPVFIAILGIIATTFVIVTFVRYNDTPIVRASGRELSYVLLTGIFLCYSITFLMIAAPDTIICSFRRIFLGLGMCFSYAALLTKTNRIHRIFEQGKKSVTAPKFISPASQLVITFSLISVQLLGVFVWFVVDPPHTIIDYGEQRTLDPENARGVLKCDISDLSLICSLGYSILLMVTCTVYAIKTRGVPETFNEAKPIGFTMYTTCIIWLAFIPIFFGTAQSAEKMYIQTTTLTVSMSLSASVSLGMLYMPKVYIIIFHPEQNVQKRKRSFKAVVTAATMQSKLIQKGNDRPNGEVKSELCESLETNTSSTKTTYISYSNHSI
The compound `O=C(CSc1nc2ccccc2n1CC(=O)N1CCOCC1)N1CCCC1` displayed a z-score of 0.588.

Consider `Cc1onc(-c2ccccc2Cl)c1C(=O)NC(=S)NCCc1ccccc1`, for which the z-score is 2.63.

The compound `O=C(c1cnn2c(C(F)(F)F)cc(-c3ccco3)nc12)N1CCCCCC1` registered a z-score of 2.24.

Regarding `O=C1CC(=C2c3ccccc3-c3ccccc32)C(=O)N1CCN1CCN(c2cccc(Cl)c2)CC1`, the z-score is -0.0614.

As for `COCCN=C1Sc2nc3c(C)cccc3cc2CN1Cc1ccco1`, the z-score is 0.0241.

In the case of `CC1CCN(c2ccccc2NC(=S)NC(=O)c2ccco2)CC1`, the z-score was 3.89 (active).

With `CCOC(=O)c1c(-c2ccc(OC)cc2)nc2nonc2c1N`, the z-score came to 0.0715.

As to `Cc1cccc(C(=O)CC(=O)c2cc(Cl)ccc2O)c1`, the z-score was 4.14 (active).

Compound `c1ccc(COc2ccc(OCCCN3CCCC3)cc2)cc1` yielded a z-score of 0.306.

On to `CC(C)(C)NC(=O)COC(=O)/C=C/c1ccc(F)cc1`, for which the z-score was -0.0768.

In the case of `Cc1cc(N/C(=N\S(=O)(=O)c2ccc(F)cc2F)c2ccccc2)no1`, the z-score was 0.0702.

`c1ccc(COc2cccc(CNn3cnnc3)c2)cc1` came in with a z-score of -0.177.

The compound `CCCCOc1ccc(C(=O)N2CCC(C)CC2)cc1` returned a z-score of -0.401.

`Cc1sc2nc(C3CCCCC3)nc(SCC(=O)N3CC(=O)Nc4ccccc43)c2c1C` showed a z-score of -0.0509.

As to `O=C1NC(=S)/C(=C\c2ccc(-c3ccccc3Cl)o2)S1`, the z-score was 3.83 (active).

Compound `COC(=O)c1ccccc1NC(=S)NC(=O)c1ccc(C)cc1` yielded a z-score of 2.94.

Compound `Cc1cc(C(=O)N/N=C/c2cccnc2)c(C)o1` yielded a z-score of 0.000639.

`Cc1cc(C)c2c(=O)n(CC(=O)N3CCC(N4CCCCC4)CC3)sc2n1`: the z-score was -0.421.

As to `Cc1ccc(/C=C/C(=O)c2ccccc(=O)c2O)cc1C`, the z-score is 5.65 (active).

For `CCn1c(SCc2ccc(Cl)cc2)nc2nc3c(cc2c1=O)CCCC3`, the z-score was 0.193.

The compound `COc1ccc(CCCc2nnc(SCC(=O)Nc3nc(C)cs3)n2C)cc1` had a z-score of 0.338.

The compound `COC(=O)c1cc(OC)c(OC)cc1NC(=O)Nc1ccccc1OC` had a z-score of -0.56.

As to `O=C(Cc1c[nH]c2ccccc12)NCc1ccc(Cl)cc1`, the z-score was 0.348.

Take `O=C(Cn1cnc2c(nnn2-c2ccc(F)cc2)c1=O)NCc1ccco1`: the z-score came to -0.127.

`Cc1ccc(NC(=O)c2c(Cl)n(C)c3ccccc23)cc1`: the z-score stood at -0.377.

On to `CCN1CCN(C(=O)C(C)N(c2ccc(C)cc2)S(C)(=O)=O)CC1` (stereo not drawn), for which the z-score amounted to 1.05.

`CCOC(=O)Nc1cc2c(cc1C(C)=O)OCO2` gave a z-score of 0.657.

`CCC1CCCCN1C(=O)CSc1nc2c([nH]c3ccccc32)c(=O)n1C` (stereo not drawn) came in with a z-score of 0.357.

Compound `CCOc1nc(N(C)C)nc(-n2nnc(C(C)=O)c2C)n1` showed a z-score of -0.22.

In the case of `CCn1c(=N)c(C(N)=O)cc2c(=O)n3cccc(C)c3nc21`, the z-score is -1.13.

Compound `N=c1nc(-c2ccccc2)ccn1O` showed a z-score of 2.64.

Compound `C=CCC1(O)CC(c2ccco2)NC(c2ccco2)C1CCC` (stereo not drawn) returned a z-score of 1.08.

In turn, `N#C/C(=C\c1c(N2CCC(C(N)=O)CC2)nc2ccccn2c1=O)C(=O)NCc1ccco1` showed a z-score of -0.0915.

`CCOc1[nH]n(-c2ccccc2)c(=O)c1C=Nc1ccc(Cl)cc1`: the z-score is 0.655.

`COc1ccccc1C(O)Cc1nc2ccccc2n1C` (stereo not drawn) gave a z-score of -0.393.

As to `Cc1nc2ccccn2c1C(=O)NN=C1C2CC3CC(C2)CC1C3`, the z-score is -0.259.

For `CCc1ccc(OCC(O)CN2CCC(CN3C(=O)c4cccc5cccc(c45)C3=O)CC2)cc1` (stereo not drawn), the z-score came to -0.57.

With `COc1cccc(C(CC(=O)Nc2cccc3ccccc23)NC(=O)c2ccccc2)c1` (stereo not drawn), the z-score worked out at 2.17.

In the case of `COc1ccc(-c2cc(C(F)F)n3ncc(C(=O)N4CCN(C)CC4)c3n2)cc1`, the z-score is -0.201.

`CCNC(=S)N/N=C1\CCCCc2ccccc21`: the z-score is 1.57.

Take `O=C1OCCC1Sc1nnc(-c2ccccc2)o1` (stereo not drawn): the z-score was -0.134.

With `Cc1nnc(NC(=O)c2ccc(S(=O)(=O)N3CCCCCC3)cc2)o1`, the z-score was -0.304.

`OC(COc1ccc(OCc2ccccc2)cc1)CN1CCOCC1` (stereo not drawn) displayed a z-score of -0.0779.

As for `Cc1cccc(C(=O)NC(=S)NNC(=O)c2ccccc2Cl)c1`, the z-score was 5.34 (active).

As to `O=c1[nH]c(CS(=O)(=O)c2ccccc2)nc2ccccc12`, the z-score was 3.08 (active).

Take `CC1=NN(C(=O)Cc2ccc(C)cc2)C(O)(c2cccnc2)C1` (stereo not drawn): the z-score was 0.145.

`C=CCn1c(-c2ccc(OC)cc2)csc1=Nc1c(C)n(C)n(-c2ccccc2)c1=O` showed a z-score of -0.422.

Compound `COC(=O)Nc1ccc(S(=O)(=O)Nc2ccccc2F)cc1` gave a z-score of 0.00713.

As to `CC(C(=O)N1c2ccccc2CCc2ccccc21)n1nnc(-c2ccc(N(C)C)cc2)n1` (stereo not drawn), the z-score is 0.255.

In the case of `CSc1cccc(NC(=O)CN(c2ccc(C)cc2C)S(C)(=O)=O)c1`, the z-score was 3.01 (active).

Turning to `COc1ccc(S(=O)(=O)Nc2ccc(C)cc2)cc1OC`, the z-score is -0.166.

As to `Cc1c(C(=O)N2CCOCC2)[nH]c2c1C(=O)CC(c1ccc(Cl)cc1)C2` (stereo not drawn), the z-score is -0.803.

Regarding `Cc1ccc(O)c(NC(=S)NC(=O)c2ccc(-c3ccc(Cl)cc3)o2)c1`, the z-score was 0.233.

`CC(C)OCCCNC(=O)c1ccc(Br)cc1` gave a z-score of 0.954.

For `CC1(C)CC(=O)c2cc(C(=O)NCc3ccco3)c(=O)n(-c3ccc(Cl)cc3)c2C1`, the z-score was -0.635.

As to `CC1=C(C(=O)OC(C)C)C(c2cccs2)C(C(=O)OC(C)C)=C(C)N1`, the z-score was -0.281.

Take `Cc1cc(C)c(-n2c(C)cc(/C=C3/NC(=O)NC3=O)c2C)c(C)c1`: the z-score was 2.07.

In turn, `Cc1noc(C)c1S(=O)(=O)N1CCC(C(=O)N2CCN(C(=O)c3ccco3)CC2)CC1` showed a z-score of -0.53.

As for `O=C(NC(=S)Nc1nc(-c2ccccc2)cs1)c1cccs1`, the z-score was 1.03.

Turning to `CCOC(=O)/C=C1\CC(=O)Nc2cc(C)c(C)cc2N1`, the z-score was found to be 0.197.

On to `O=C(NNC(=S)Nc1cccc2ccccc12)c1cccc(Br)c1`, for which the z-score is 13.9 (active).

In turn, `Cc1[nH]n2c(=O)c3c(nc2c1-c1ccccc1)CCC3` registered a z-score of -1.66.

Compound `CCCCc1nnc(NC(=O)CCSc2ccccc2)s1` registered a z-score of 0.0449.

The compound `O=C(CCc1ccc(S(=O)(=O)NC2CCCCC2)cc1)N(Cc1ccccc1)Cc1ccccc1` returned a z-score of -0.22.

In the case of `COc1cccc(CSc2nc3ccccc3[nH]2)c1`, the z-score is 2.68.

In turn, `Cc1cc(C)n(-c2ccc(C(=O)OCC(=O)Nc3ccc(S(=O)(=O)N4CCCCC4)cc3)cc2)n1` had a z-score of -0.00692.

For the compound `C=CCN(CC=C)C(=S)NC(=O)c1ccc(OC)c(Br)c1`, the z-score was 15.4 (active).

Compound `Nc1nnnn1/N=C/c1ccccc1OCc1ccccc1` came in with a z-score of -0.208.

`CC(C)c1nc(N2CCCC2)c(C#N)c2c1CCCC2` gave a z-score of 0.908.

In the case of `CCOCc1c(C(=O)OCC(=O)Nc2ccc(C)c(S(=O)(=O)N(C)C)c2)oc2ccccc12`, the z-score is 9.51 (active).

The compound `CCOC(=O)c1cc(CC)sc1NC(=O)c1ccc(N2C(=O)CCC2=O)cc1` yielded a z-score of -0.383.

In turn, `CN1C2=C(C#N)C(c3ccccc3)(C(F)(F)F)NC(=O)N2c2ccccc21` (stereo not drawn) had a z-score of -0.282.

Compound `COc1ccc(CC(=O)Nc2cccc(-c3csc(C)n3)c2)cc1` yielded a z-score of 1.88.

Consider `CSc1nnc(-c2ccccc2Cl)o1`, for which the z-score was -0.168.

With `CCCCn1c(SCC(=O)Nc2cc(C)on2)nnc1-c1cccnc1`, the z-score was found to be 2.11.

`O=C(Nc1ccccc1N1CCCCC1)c1ccco1` displayed a z-score of -0.657.

Regarding `CCN(CC)c1ccc2cc(-c3nnc(-c4ccc(Br)cc4)o3)c(=O)oc2c1`, the z-score was -4 (active).

As for `COc1cc(OC)cc(C(=O)NCc2n[nH]c(=S)n2-c2ccccc2OC)c1`, the z-score came to -0.981.
